According to PubChem BioAssay (EPA / NIEHS):
Activity calls are given as the source filed them. Rule for the calls: active = hit-call score of the fitted dose curve at least 0.9, where 1 is the maximum; inactive = score below 0.9.

Tests used:
Conditions in all cases: mRNA level, 48 h; actives raise or lower the signal
[1] = read-out: catalase (CAT), CAT (gene 847); experiment: LTEA_HepaRG_CAT: Life Technologies and Expression Analysis (LTEA) Assay for catalase (CAT) using HepaRG (AID 2283452);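 for AC50: TaqMan qRT-PCR signal normalized to ACTB GAPDH and POLR2A housekeeping genes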
Procedure, shortened: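 Differentiated HepaRG cells in serum-free induction medium were dosed 48 h in duplicate, eight half-log concentrations from 100 uM in 0.5% DMSO. Transcript measured by TaqMan qRT-PCR, normalised to ACTB/GAPDH/POLR2A, fitted bidirectionally against DMSO.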

[2] = read-out: flavin-containing dimethylaniline monooxygenases 3 (FMO3), FMO3 (gene 2328); experiment: LTEA_HepaRG_FMO3: Life Technologies and Expression Analysis (LTEA) Assay for flavin-containing dimethylaniline monooxygenases 3 (FMO3) using HepaRG (AID 2283453);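 for AC50: differentiated human HepaRG liver cells in serum-free induction medium; FMO3 transcript by TaqMan qRT-PCR normalized to ACTB GAPDH and POLR2A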
Procedure, shortened: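 Eight-point concentration-response in serum-free HepaRG cultures (top 100 uM, 0.5% DMSO, 48 h). Read-out: FMO3 mRNA level normalized to three endogenous control genes, fitted bidirectionally versus vehicle.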

[3] = read-out: Cytochrome P450 (CYP1A1), CYP1A1 (gene 1543); experiment: LTEA_HepaRG_CYP1A1: Life Technologies and Expression Analysis (LTEA) Assay for Cytochrome P450 (CYP1A1) using HepaRG (AID 2283454)
Procedure, shortened: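 Induction of CYP1A1 mRNA in a human hepatic cell line was measured 48 h after dosing, with 1 mM phenobarbital as induction positive control and 0.5% DMSO vehicle as baseline for bidirectional curve fitting.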

[4] = read-out: CFLAR gene, CFLAR (gene 8837); experiment: LTEA_HepaRG_CFLAR: Life Technologies and Expression Analysis (LTEA) Assay for CFLAR gene using HepaRG (AID 2283455)
Procedure, shortened: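 Gain- or loss-of-signal changes in CFLAR transcript were fitted bidirectionally relative to 0.5% DMSO. Cells (HepaRG, duplicate wells) were dosed for 48 h across eight half-log concentrations topping at 100 uM; quantitation by TaqMan qRT-PCR.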

[5] = read-out: Forkhead box O1 (FOXO1), FOXO1 (gene 2308); experiment: LTEA_HepaRG_FOXO1: Life Technologies and Expression Analysis (LTEA) Assay for Forkhead box O1 (FOXO1) using HepaRG (AID 2283456)
Procedure, shortened: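 Using one lot of HepaRG hepatic cells kept in 0.5% DMSO, the team applied test chemicals in duplicate, half-log dilutions from 100 uM, for 48 h. Expression, normalised to ACTB/GAPDH/POLR2A, was compared with vehicle in either direction.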

[6] = read-out: growth arrest and DNA damage 45 (GADD45A), GADD45A (gene 1647); experiment: LTEA_HepaRG_GADD45A: Life Technologies and Expression Analysis (LTEA) Assay for growth arrest and DNA damage 45 (GADD45A) using HepaRG (AID 2283458)
Procedure, shortened: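 HepaRG, 48 h exposure, 8 conc. (top 100 uM, half-log steps), 0.5% DMSO vehicle, duplicates. Read-out: qRT-PCR mRNA level, housekeeping-normalized (ACTB/GAPDH/POLR2A). Curves fit bidirectionally vs DMSO baseline.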

[7] = read-out: Forkhead box O3 (FOXO3), FOXO3 (gene 2309); experiment: LTEA_HepaRG_FOXO3: Life Technologies and Expression Analysis (LTEA) Assay for Forkhead box O3 (FOXO3) using HepaRG (AID 2283459)
Procedure, shortened: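 Gene-expression endpoint: FOXO3 transcript level by qRT-PCR in HepaRG cultures treated 48 h with chemicals up to 100 uM (half-log, 0.5% DMSO vehicle).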

[8] = read-out: ABC Transporter (ABCB1), ABCB1 (gene 5243); experiment: LTEA_HepaRG_ABCB1: Life Technologies and Expression Analysis (LTEA) Assay for ABC Transporter (ABCB1) using HepaRG (AID 2283460)
Procedure, shortened: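 Human liver HepaRG line treated 48 h with up to 100 uM compound (eight half-log points, 0.5% DMSO); ABCB1 mRNA change fitted bidirectionally against DMSO controls.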

[9] = read-out: ABC Transporter (ABCC3), ABCC3 (gene 8714); experiment: LTEA_HepaRG_ABCC3: Life Technologies and Expression Analysis (LTEA) Assay for ABC Transporter (ABCC3) using HepaRG (AID 2283462)
Procedure, shortened: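 Differentiated HepaRG liver cells receive test chemicals at eight concentrations (max 100 uM) for 48 h. Expression of ABCC3 is quantified by qRT-PCR against ACTB, GAPDH and POLR2A, and activity is fitted in both directions against the DMSO control.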

[10] = read-out: ABC Transporter (ABCB11), ABCB11 (gene 8647); experiment: LTEA_HepaRG_ABCB11: Life Technologies and Expression Analysis (LTEA) Assay for ABC Transporter (ABCB11) using HepaRG (AID 2283463)
Procedure, shortened: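 Using HepaRG cultures held in 0.5% DMSO, chemicals were tested at half-log dilutions from 100 uM for 48 h. Induction or suppression of ABCB11 mRNA, normalized to ACTB, GAPDH and POLR2A, was fitted bidirectionally against vehicle.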

[11] = read-out: ABC Transporter (ABCC2), ABCC2 (gene 1244); experiment: LTEA_HepaRG_ABCC2: Life Technologies and Expression Analysis (LTEA) Assay for ABC Transporter (ABCC2) using HepaRG (AID 2283464)
Procedure, shortened: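 Gene expression of ABCC2 was determined by qRT-PCR in HepaRG cells exposed 48 h to chemicals (highest 100 uM, half-log dilutions). Activity was fitted in both directions relative to 0.5% DMSO vehicle.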

[12] = read-out: Broad substrate specificity ATP-binding cassette transporter ABCG2 (Homo sapiens) (UniProt Q9UNQ0); experiment: LTEA_HepaRG_ABCG2: Life Technologies and Expression Analysis (LTEA) Assay for ABC Transporter (ABCG2) using HepaRG (AID 2283465)
Procedure, shortened: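 Gene expression of ABCG2 in HepaRG liver cells is quantified by qRT-PCR following 48 h exposure across an eight-point series topping at 100 uM. Values come from bidirectional fitting relative to DMSO vehicle.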

[13] = read-out: ATP-citrate lyase (ACLY), ACLY (gene 47); experiment: LTEA_HepaRG_ACLY: Life Technologies and Expression Analysis (LTEA) Assay for ATP-citrate lyase (ACLY) using HepaRG (AID 2283466)
Procedure, shortened: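 ACLY expression changes in human HepaRG liver cells are quantified by qRT-PCR after 48 h exposure to test chemicals (maximum 100 uM, half-log steps). Values are fitted in both directions relative to 0.5% DMSO vehicle.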

[14] = read-out: Peroxisomal acyl-coenzyme A oxidase 1 (ACOX1) gene, ACOX1 (gene 51); experiment: LTEA_HepaRG_ACOX1: Life Technologies and Expression Analysis (LTEA) Assay for Peroxisomal acyl-coenzyme A oxidase 1 (ACOX1) gene using HepaRG (AID 2283467)
Procedure, shortened: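 Human HepaRG hepatic cultures, 48 h treatment with test chemicals up to 100 uM. ACOX1 expression read by qRT-PCR relative to 0.5% DMSO vehicle.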

[15] = read-out: Alkaline Phosphatase, Placental (ALPP) gene, ALPP (gene 250); experiment: LTEA_HepaRG_ALPP: Life Technologies and Expression Analysis (LTEA) Assay for Alkaline Phosphatase, Placental (ALPP) gene using HepaRG (AID 2283468);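 for AC50: differentiated human HepaRG liver cells in serum-free induction medium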
Procedure, shortened: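 Expression of ALPP was quantified by qRT-PCR against three housekeeping genes in human HepaRG cultures treated for 48 h with an eight-point concentration series up to 100 uM. Activity in either direction was fitted relative to 0.5% DMSO.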

[16] = read-out: Bcl-2 (BAD) gene, BAD (gene 572); experiment: LTEA_HepaRG_BAD: Life Technologies and Expression Analysis (LTEA) Assay for Bcl-2 (BAD) gene using HepaRG (AID 2283469)
Procedure, shortened: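 Activity values reflect up- or down-regulation of BAD mRNA in human HepaRG hepatic cells treated 48 h in serum-free medium, with eight-point half-log dosing capped at 100 uM and 0.5% DMSO vehicle.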

[17] = read-out: Bcl-2 (BAX) gene, BAX (gene 581); experiment: LTEA_HepaRG_BAX: Life Technologies and Expression Analysis (LTEA) Assay for Bcl-2 (BAX) gene using HepaRG (AID 2283470)
Procedure, shortened: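 qRT-PCR read-out of BAX mRNA, normalized to three housekeeping genes, after 48 h chemical exposure of human HepaRG cells in serum-free induction medium; eight-point half-log series, top 100 uM, 0.5% DMSO vehicle; bidirectional fit versus DMSO.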

[18] = read-out: adenosine kinase (ADK) gene, ADK (gene 132); experiment: LTEA_HepaRG_ADK: Life Technologies and Expression Analysis (LTEA) Assay for adenosine kinase (ADK) gene using HepaRG (AID 2283471)
Procedure, shortened: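 HepaRG (human liver), 48 h chemical exposure, 8-pt half-log series, top 100 uM, 0.5% DMSO vehicle. Readout: ADK mRNA by qRT-PCR vs housekeeping genes; bidirectional curve fit relative to DMSO baseline.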

Measured: AC50

Sequence of Broad substrate specificity ATP-binding cassette transporter ABCG2 (Homo sapiens) (Q9UNQ0 whole entry, looked up): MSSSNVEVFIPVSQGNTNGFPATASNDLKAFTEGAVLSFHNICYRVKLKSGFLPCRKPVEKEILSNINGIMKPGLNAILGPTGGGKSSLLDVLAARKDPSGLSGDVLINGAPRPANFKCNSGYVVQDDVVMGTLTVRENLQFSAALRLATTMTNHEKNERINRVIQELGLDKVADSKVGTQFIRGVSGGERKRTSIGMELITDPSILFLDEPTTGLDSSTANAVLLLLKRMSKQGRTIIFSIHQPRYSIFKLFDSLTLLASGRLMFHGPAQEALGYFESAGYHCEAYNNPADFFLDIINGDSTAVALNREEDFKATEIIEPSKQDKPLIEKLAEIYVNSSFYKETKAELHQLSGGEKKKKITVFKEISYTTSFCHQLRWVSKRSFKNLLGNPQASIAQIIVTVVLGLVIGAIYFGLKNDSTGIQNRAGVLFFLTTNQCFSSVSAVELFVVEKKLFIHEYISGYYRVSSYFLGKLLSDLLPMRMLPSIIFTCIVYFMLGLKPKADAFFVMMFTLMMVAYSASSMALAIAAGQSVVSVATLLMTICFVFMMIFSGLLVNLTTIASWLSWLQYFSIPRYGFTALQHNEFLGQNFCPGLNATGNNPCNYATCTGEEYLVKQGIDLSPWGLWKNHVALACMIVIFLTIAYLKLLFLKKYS

CCN(Cc1cccnc1)C(=O)c1cccc(Cl)c1[C@]1(C)C(=O)N(Cc2ccc(OC)cc2OC)c2ccc(Cl)cc21
inactive: [3] | [4] | [5] | [8] | [9] | [11] | [16] | [18]
active: [1] 18.4 µM | [2] 16.6 µM | [6] 18.1 µM | [7] 8.39 µM | [10] 23.6 µM | [12] 6.56 µM | [13] 16.9 µM | [14] 18.2 µM | [15] 10.1 µM | [17] 24.7 µM

CCCCCCCC[Si](OCC)(OCC)OCC
inactive: all assays above

COc1cc(C(=O)NC2CCN(C)CC2)ccc1Nc1ncc2c(n1)N(C1CCCC1)CC(F)(F)C(=O)N2C
active: [1] 15.3 µM | [2] 12.6 µM | [3] 2.11 µM | [4] 14.4 µM | [5] 11.5 µM | [6] 4.65 µM | [8] 6.41 µM | [9] 46.5 µM | [10] 4.65 µM | [11] 21.5 µM | [12] 4.65 µM | [13] 32.4 µM | [14] 12.2 µM | [15] 3.13 µM | [16] 11.1 µM
inactive: [7] | [17] | [18]

Cc1cc2c(cc1C(F)(F)F)N(C(=O)Nc1ccc(Oc3cccnc3C)nc1)CC2
active: [1] 46 µM | [2] 46 µM | [3] 3.67 µM | [4] 72.6 µM | [5] 80.9 µM | [6] 78.1 µM | [9] 11.6 µM | [10] 3.86 µM | [12] 11 µM | [14] 46 µM | [15] 15.8 µM | [18] 82.4 µM
inactive: [7] | [8] | [11] | [13] | [16] | [17]

COc1cccc([C@H](O)C2CCN(CCc3ccc(F)cc3)CC2)c1OC
active: [3] 54.5 µM | [10] 26.6 µM | [13] 80.7 µM | [15] 9.92 µM
inactive: all other assays above

O=C=NCCCCCCN=C=O
active: [3] 80.1 µM
inactive: all other assays above
